Measurements published in PubChem BioAssay AID1159580 (chemical genetic matrix, 2015).
The whole screen tested about 5,500 compounds, of which about 2,000 (36%) were called active. Not shown: some 18% with an inconclusive outcome. No stated cut-off is given here; in the data, active means normalized growth mostly below about 0.91 (no sharp cut-off); inconclusive means no clear call, values can overlap the other calls; inactive means mostly above about 0.92. Some of the results follow.

Assay: chemical genetic growth profiling, strain panel (AID 1159580);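 further: tested at 20 µM; growth read once vehicle control cultures reached saturation at 30 °C; 1 = growth at the plate median or of vehicle wells; lower values mean less growth of the strain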
Conditions: growth OD

Measured: normalized growth

COC(=O)/C(=C1\OC(=O)C(c2ccccc2)=C1O)c1ccccc1
inactive: S. cerevisiae deletion strains, locus YJL187C, strain SWE1, hits give low values 0.98 | S. cerevisiae deletion strains, locus YJR043C, strain POL32, hits give low values 1.02 | S. cerevisiae deletion strains, locus YJR066W, strain TOR1, hits give low values 0.902 | S. cerevisiae deletion strains, locus YKL009W, strain mrt4, hits give low values 1.01 | S. cerevisiae deletion strains, locus YKL068W, hits give low values 0.965 | S. cerevisiae deletion strains, locus YKL085W, strain MDH1 (second series), hits give low values 0.965 | S. cerevisiae deletion strains, locus YKL085W, strain MDH1, hits give low values 0.965 | S. cerevisiae deletion strains, locus YKL160W, strain elf1, hits give low values 0.969 | S. cerevisiae deletion strains, locus YKR001C, strain vps1, hits give low values 1.03 | S. cerevisiae deletion strains, locus YKR026C, strain gcn3, hits give low values 0.935 | S. cerevisiae deletion strains, locus YKR091W, strain srl3, hits give low values 0.965 | S. cerevisiae deletion strains, locus YLL001W, strain dnm1, hits give low values 0.97 | S. cerevisiae deletion strains, locus YLL026W, hits give low values 0.974 | S. cerevisiae deletion strains, locus YLL041C, strain sdh2, hits give low values 0.956 | S. cerevisiae deletion strains, locus YLR027C, strain aat2, hits give low values 0.969 | S. cerevisiae deletion strains, locus YLR039C, strain RIC1, hits give low values 1.03 | S. cerevisiae deletion strains, locus YLR058C, strain SHM2, hits give low values 1.01 | S. cerevisiae deletion strains, locus YLR102C, strain apc9, hits give low values 0.988 | S. cerevisiae deletion strains, locus YLR221C, strain rsa3, hits give low values 0.981 | S. cerevisiae deletion strains, locus YLR258W, strain gsy2, hits give low values 0.985 | S. cerevisiae deletion strains, locus YLR262C, strain YPT6 (second series), hits give low values 0.915 | S. cerevisiae deletion strains, locus YLR262C, strain YPT6, hits give low values 1 | S. cerevisiae deletion strains, locus YLR268W, strain sec22, hits give low values 1.03 | S. cerevisiae deletion strains, locus YLR320W, strain mms22, hits give low values 0.981 | S. cerevisiae deletion strains, locus YLR330W, strain CHS5, hits give low values 0.996 | S. cerevisiae deletion strains, locus YLR342W, strain FKS1 (second series), hits give low values 1 | S. cerevisiae deletion strains, locus YLR342W, strain FKS1, hits give low values 0.976 | S. cerevisiae deletion strains, locus YLR357W, strain rsc2, hits give low values 1.01 | S. cerevisiae deletion strains, locus YLR370C, strain arc18, hits give low values 0.97 | S. cerevisiae deletion strains, locus YLR371W, strain rom2, hits give low values 1 | S. cerevisiae deletion strains, locus YLR384C, strain iki3, hits give low values 0.982 | S. cerevisiae deletion strains, locus YLR418C, strain cdc73, hits give low values 0.996 | S. cerevisiae deletion strains, locus YML016C, strain PPZ1, hits give low values 1.01 | S. cerevisiae deletion strains, locus YML032C, strain rad52, hits give low values 0.987 | S. cerevisiae deletion strains, locus YML120C, strain ndi1, hits give low values 0.985 | S. cerevisiae deletion strains, locus YML124C, strain tub3, hits give low values 0.993 | S. cerevisiae deletion strains, locus YMR058W, strain fet3, hits give low values 0.981 | S. cerevisiae deletion strains, locus YMR078C, strain ctf18, hits give low values 1 | S. cerevisiae deletion strains, locus YMR125W, strain sto1, hits give low values 0.982 | S. cerevisiae deletion strains, locus YMR129W, hits give low values 0.965 | S. cerevisiae deletion strains, locus YMR205C, strain PFK2, hits give low values 0.965 | S. cerevisiae deletion strains, locus YMR223W, strain ubp8, hits give low values 0.98 | S. cerevisiae deletion strains, locus YMR231W, strain pep5, hits give low values 0.98 | S. cerevisiae deletion strains, locus YMR307W, strain GAS1, hits give low values 1.1 | S. cerevisiae deletion strains, locus YNL067W, strain RPL9B, hits give low values 1.03 | S. cerevisiae deletion strains, locus YNL071W, strain lat1, hits give low values 0.98 | S. cerevisiae deletion strains, locus YNL128W, strain TEP1, hits give low values 1.02 | S. cerevisiae deletion strains, locus YNL183C, strain NPR1, hits give low values 0.899 | S. cerevisiae deletion strains, locus YNL209W, strain ssb2, hits give low values 0.967 | S. cerevisiae deletion strains, locus YNL233W, strain BNI4, hits give low values 1.02 | S. cerevisiae deletion strains, locus YNL248C, strain rpa49, hits give low values 0.985 | S. cerevisiae deletion strains, locus YNL250W, strain rad50, hits give low values 0.998 | S. cerevisiae deletion strains, locus YNL271C, strain bni1, hits give low values 0.986 | S. cerevisiae deletion strains, locus YNL298W, strain CLA4, hits give low values 0.982 | S. cerevisiae deletion strains, locus YNL307C, strain MCK1, hits give low values 0.988 | S. cerevisiae deletion strains, locus YNL322C, strain KRE1 (second series), hits give low values 0.953 | S. cerevisiae deletion strains, locus YNR049C, strain mso1, hits give low values 0.959 | S. cerevisiae deletion strains, locus YNR052C, strain pop2, hits give low values 1.01 | S. cerevisiae deletion strains, locus YOL006C, strain TOP1, hits give low values 1.17 | S. cerevisiae deletion strains, locus YOL012C, strain htz1 0.689 | S. cerevisiae deletion strains, locus YOL147C, strain pex11, hits give low values 0.99 | S. cerevisiae deletion strains, locus YOR001W, strain rrp6, hits give low values 0.974 | S. cerevisiae deletion strains, locus YOR061W, strain CKA2, hits give low values 0.999 | S. cerevisiae deletion strains, locus YOR069W, strain VPS5, hits give low values 0.995 | S. cerevisiae deletion strains, locus YOR070C, strain gyp1, hits give low values 0.976 | S. cerevisiae deletion strains, locus YOR080W, strain dia2, hits give low values 0.982 | S. cerevisiae deletion strains, locus YOR083W, strain WHI5, hits give low values 0.968 | S. cerevisiae deletion strains, locus YOR106W, strain vam3, hits give low values 1.01 | S. cerevisiae deletion strains, locus YOR136W, strain idh2, hits give low values 1 | S. cerevisiae deletion strains, locus YOR144C, strain elg1, hits give low values 0.984 | S. cerevisiae deletion strains, locus YOR184W, strain ser1, hits give low values 1.01 | S. cerevisiae deletion strains, locus YOR231W, strain MKK1, hits give low values 0.903 | S. cerevisiae deletion strains, locus YOR265W, strain rbl2, hits give low values 0.961 | S. cerevisiae deletion strains, locus YOR270C, strain vph1, hits give low values 0.974 | S. cerevisiae deletion strains, locus YOR290C, strain snf2, hits give low values 0.948 | S. cerevisiae deletion strains, locus YOR316C, strain cot1, hits give low values 0.981 | S. cerevisiae deletion strains, locus YPL051W, strain arl3, hits give low values 0.983 | S. cerevisiae deletion strains, locus YPL055C, strain LGE1, hits give low values 1.05 | S. cerevisiae deletion strains, locus YPL078C, strain atp4, hits give low values 0.972 | S. cerevisiae deletion strains, locus YPL106C, strain sse1, hits give low values 0.966 | S. cerevisiae deletion strains, locus YPL240C, strain hsp82, hits give low values 0.956 | S. cerevisiae deletion strains, locus YPL241C, strain CIN2, hits give low values 0.989 | S. cerevisiae deletion strains, locus YPL256C, strain CLN2, hits give low values 0.865 | S. cerevisiae deletion strains, locus YPR119W, strain clb2, hits give low values 0.99 | S. cerevisiae deletion strains, locus YPR141C, strain kar3, hits give low values 0.965 | S. cerevisiae deletion strains, locus YPR163C, strain tif3, hits give low values 0.997 | S. cerevisiae deletion strains, locus YPR167C, strain met16, hits give low values 0.983 | S. cerevisiae deletion strains, strain wtn01, hits give low values 1.01 | S. cerevisiae strains, strain wild type, hits give low values 0.992
active: S. cerevisiae deletion strains, locus YLR113W, strain HOG1, hits give low values 0.827
